What follows are compounds tested on T1, ERK5. Settings: concentration: 1 μM,replicates: in singlicate; n = 1.
T1 construct: gene MAPK7
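Note: KINOMEscan kinase panel screen.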

Row | Structure (SMILES) | %Inh [%]
1 | CCN(CC)CCOc1ccc(Nc2ncc3cc(-c4c(Cl)cccc4Cl)c(=O)n(C)c3n2)cc1 [SB-601273] | 85
2 | Cc1cc(C(=O)Nc2ccc(Oc3ccc4nc(NC(=O)C5CC5)cn4n3)cc2)nn1-c1ccccc1 | 33
3 | Cl.Oc1cc(-c2nc(-c3ccccc3)[nH]c2-c2ccncc2)ccc1Cl [SB-386023] | 42
4 | CNC(=O)c1ccccc1Sc1ccc2c(/C=C/c3ccccn3)n[nH]c2c1 | 0
5 | Cc1ccc2c(-c3ccncc3)c(-c3ccc(F)cc3)nn2c1.Cl [GW461484] | 6
6 | CN(C)CC(O)COc1ccc(Nc2nccc(-c3cnn4nc(N5CCOCC5)ccc34)n2)cc1 (stereo not drawn) [GW767488] | 33
7 | Cl.Cl.Nc1nc(-c2ccc3c(N)n[nH]c3c2)cc(N2CCCC(NC(=O)c3ccccc3)C2)n1 (stereo not drawn) [GSK2286775] | 14
8 | CCn1c(-c2nonc2N)nc2c(C#CC(C)(C)O)nc(OCCN)cc21.Cl.Cl [GSK902056] | 0
9 | CC(C)Nc1cc(-c2ccc3c(N)n[nH]c3c2)nc(N)n1 [GSK2221681] | 0
10 | Cl.Cl.NC[C@H](CC1CCCCC1)NC(=O)c1cc(Br)c(-c2ccnc3[nH]ccc23)s1 [GSK1581427] | 0
11 | Cc1ccc(-n2nc(C(C)(C)C)cc2NC(=O)Nc2ccc(OCCN3CCOCC3)c3ccccc23)cc1 [GW839464] | 0
12 | Nc1nc(Nc2ccccc2)cc(-c2ccc3c(N)n[nH]c3c2)n1 [GSK2225749] | 0
13 | C[C@@H]1CCN(C(=O)CC#N)C[C@@H]1N(C)c1ncnc2[nH]ccc12 | 0
14 | C=CC(=O)Nc1cc2c(Nc3ccc(F)c(Cl)c3)ncnc2cc1OCCCN1CCOCC1 [GW781483] | 0
15 | CCN(CC)CCCCNc1ncc2cc(-c3c(Cl)cccc3Cl)c(NC(=O)NC(C)(C)C)nc2n1 | 7
16 | CC(C)N1C(=O)Cc2cc(Nc3ncc(C(F)(F)F)c(NCc4cccc(S(C)(=O)=O)c4)n3)ccc21 | 14
17 | Cl.Cl.NC[C@H](Cc1ccc(C(F)(F)F)cc1)NC(=O)c1cc(Br)c(-c2ccnc3[nH]ccc23)s1 [GSK1487252] | 0
18 | Cc1n[nH]c2ccc(-c3cc(OC[C@@H](N)Cc4ccccc4)cnc3-c3ccoc3)cc12.O=C(O)C(F)(F)F.O=C(O)C(F)(F)F [GSK507358] | 0
19 | Cc1cc2cn[nH]c2cc1-c1cccc2c(N)c(C(N)=O)nnc12 | 17
20 | COc1ccc(C[C@@H](CN)NC(=O)c2cc(Br)c(-c3ccnc4[nH]ccc34)s2)cc1.Cl.Cl [GSK1389063] | 0
21 | O=C(NCCNc1ccnc(NCc2ccc(F)cc2)n1)c1cc2ccccc2s1 [GSK1379944] | 0
22 | C[C@H]1Oc2cc(cnc2N)-c2c(nn(C)c2C#N)CN(C)C(=O)c2ccc(F)cc21 | 44
23 | O=C(NCCCN1CCOC1=O)c1cnc(NCc2cc(Cl)ccc2Cl)nc1NC1CCCC1 | 3
24 | NC(=O)c1cc(-c2ccccc2)cc2c(C3CCNCC3)c[nH]c12 [GSK301362] | 0
25 | CN(C)CCOc1ccc(-c2cc(-c3c[nH]nc3-c3ccccn3)ccn2)cc1 [GW835314] | 0
26 | C[C@@H](Oc1cc(-c2cnn(C3CCNCC3)c2)cnc1N)c1c(Cl)ccc(F)c1Cl | 77
27 | Cc1occc1-c1nc(N)c(OC[C@@H](N)Cc2c[nH]c3ccccc23)cc1-c1cc2c(C)n[nH]c2cn1 [GSK1660450] | 0
